Screens deposited in PubChem by University of Kansas High Throughput Screening Laboratory.
Rows were chosen to be rich in hits. Some 3.6% of all compounds tested hit in one or more screens of this group.
Pf apPOL block: Pf-apPOL DNA polymerase inhibition | Recombinant Pf-apPOL, molecular beacon fluorescence, 1.5 h | inhibition, % at 10 µM | 210,000 compounds, 0.25% hits
mHTT-CaM PPI inh: mHTT-calmodulin interaction abrogation; AlphaScreen His-mHTT/GST-CaM binding, luminescence; P42858; 190,000 compounds, 3.6% hits; inhibition, % at 15 µM;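 also: 0% = both proteins with DMSO and 100% = one protein alone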
An asterisk follows results filed as active; i = inactive; · = no result given; ! = repeats disagree. Rule as the data show it: active = inhibition above about 50%; inactive = the rest.

SMILES | Pf apPOL block | mHTT-CaM PPI inh
CCc1onc(C)c1C1CCCN1Cc1ccc(O)cc1 (stereo unspecified) | 9 | -1
CCCS(=O)(=O)N1CCc2ccc(NC(=O)Cn3c(=O)oc4ccccc43)cc2C1 | -1 | -6
Cc1ccc(NC(=O)CSc2nnc(-c3ccco3)c(-c3ccco3)n2)cc1C | 8 | 93*
COc1ccc(NC(=O)c2cc(OC)c(OC)c(OC)c2)c([N+](=O)[O-])c1 | 1 | -4
COc1ccc(NCc2ccccn2)cc1 | -5 | ·
Cc1cc(C)c(S(=O)(=O)N2CCCC(C)(C(=O)NCc3ccc(F)cc3)C2)c(C)c1 (stereo unspecified) | -4 | 91*
COc1ccc(N2CCN(CC(O)c3ccc(Cl)cc3)CC2)cc1 (stereo unspecified) | -2 | 8
CCOc1cc(C(=O)Nc2ccc(N3CCCC3)cc2)cc(OCC)c1OCC | -8 | 79*
CC1=C(C(N)=O)C(c2ccccc2)NC(=O)N1 (stereo unspecified) | -2 | -6
O=C(COc1ccccc1)NC(c1ccccc1)c1cc(Cl)c2cccnc2c1O (stereo unspecified) | -2 | 100*
CC(=O)Nc1cccc(N2CC(C(=O)Nc3ccc4c(c3)OCCO4)CC2=O)c1 (stereo unspecified) | -6 | -4
COc1ccc(-c2c(C)c3cc(OC(=O)C(C)C)ccc3oc2=O)cc1OC | -7 | 0
CCOC(CNC(=O)c1ccc(CNS(=O)(=O)c2ccc(Cl)cc2)cc1)OCC | -3 | 1
Cc1ccc(NC(=O)Cn2nc(N3CCC(C)CC3)c3ccccc3c2=O)c(C)c1 | 2 | -2
COc1ccc(CC2CCN(C(=O)Nc3ccccc3OC)CC2)cc1 | 10 | -20
CCN1CCCn2cc(S(=O)(=O)Nc3cccc(C)c3C)cc2C1=O | -11 | 2
CCN(CC)C(=O)COc1ccc(-c2nnc(NCc3ccccc3)c3ccccc23)cc1 | -77 | 99*
COc1ccccc1C(=O)Nc1nnc(C2CC(=O)N(c3ccccc3)C2)o1 (stereo unspecified) | -2 | 17
O=C(Nc1nc(C(=O)N2CCN(c3cccc(C(F)(F)F)c3)CC2)co1)C1CC1 | -4 | 16
CC(=O)NC(N)=NCCCC(N)C(=O)O (stereo unspecified) | -6 | -2
Cn1cccc1C(=O)N1CCCC1c1nc(-c2ccccc2)n[nH]1 (stereo unspecified) | -8 | 3
COc1ccc(OCC(=O)Nc2ccc(I)cc2C)cc1 | -2 | -15
COc1ccccc1N1CCN(C(=O)C2CC2)CC1 | -1 | -6
Cc1cc(-c2nc(-c3ccnn3C(=O)Nc3ccccc3)cs2)no1 | -4 | ·
CCOc1ccc(NC(=O)C2CCN(c3cc(N4CCCCC4)ncn3)CC2)cc1 | -6 | 8
SMILES | Pf apPOL block | mHTT-CaM PPI inh
CCSc1nc2ccc(NC(=O)c3ccccc3C(=O)N3CCOCC3)cc2s1 | -11 | 23
COc1ccc(C(=O)N2CCc3c(c(C(=O)NCc4ccc(Cl)cc4)nn3C)C2)cc1 | -1 | 80*
Cc1nc(-c2ccc3c(c2)CCN3C(=O)Cc2cccs2)cs1 | -2 | 2
Cn1nc(-c2ccncc2)nc2c(=O)n(C)c(=O)nc1-2 | 9 | 2
CCCn1ccc2sc(C)c(C(=O)N3CCN(c4ccccc4)CC3)c2c1=O | 2 | 35
COc1cc(/C=C2/SC(=Nc3ccc(O)cc3)NC2=O)ccc1O | -7 | 31
COc1ccccc1NC(=O)c1cnn(-c2ccccc2)c1NC(=O)c1cccc(F)c1 | 8 | 59*!
COc1cc(/C=C2\Sc3ccccc3C2=O)cc(I)c1O | -3 | 74*
COc1ccc(C2C=C(c3cccc(Br)c3)Nc3nnnn32)cc1OC (stereo unspecified) | 4 | 65*
CCOc1cccc(C(Nc2ccccn2)c2ccc3ccc(C)nc3c2O)c1O (stereo unspecified) | -7 | 67*
O=C1CC(c2ccco2)CC2=C1C(c1ccccc1)C1=C(N2)c2ccccc2C1=O (stereo unspecified) | -7 | 28
COc1ccccc1C(=O)NC1CCc2[nH]c3c(C)cc(Cl)cc3c2C1 (stereo unspecified) | -3 | 92*
C/C(=N\n1cnc2sc3c(c2c1=O)CCCC3)N(C)C | -1 | i
CCn1cc(SCC(=O)Nc2ccccc2C(F)(F)F)c2ccccc21 | -4 | -21
O=C(Nc1ccc(Cl)cc1)/C(=C1\Nc2ccc([N+](=O)[O-])cc2N1)[N+](=O)[O-] | 1 | 5
CSc1cccc(NC(=O)N2CCc3c(c(-c4nc(C5CC5)no4)nn3C)C2)c1 | -6 | 52*
CC1(C)CC(=O)C2=C(C1)Nc1ccccc1NC2c1cccc([N+](=O)[O-])c1 (stereo unspecified) | -2 | 0
O=[N+]([O-])c1ccc(N2CCNCC2)cc1NC1C2CC3CC(C2)CC1C3 (stereo unspecified) | 0 | 82*
Cc1cc(C)nc(Nc2nc(CC(=O)NCc3ccccn3)cs2)n1 | -4 | 13
CCOc1ccccc1N1CCN(C(=O)c2cccs2)C(C)C1=O (stereo unspecified) | -1 | -2
COc1ccc(-c2csc(/C(C#N)=C/c3cccc(F)c3)n2)cc1 | -8 | -86
COc1ccc(N=c2oc3ccccc3cc2C(=O)Nc2nccs2)cc1 | 2 | 2
N#CC1=C(N)SC(N)=C(C#N)C1c1ccccc1 | 0 | 29
COc1cc(OC)c(C2N(c3ccc(Cl)cc3)C(=O)C3CCCN32)cc1OC (stereo unspecified) | 0 | 67*
CC(C)(C)c1cc(CCC(=O)NNC(=S)NC(=O)c2ccccc2)cc(C(C)(C)C)c1O | -271 | 58*
SMILES | Pf apPOL block | mHTT-CaM PPI inh
Cc1cccc(N2CCN(C(=O)c3ccc(Br)cc3)C(C)C2=O)c1 (stereo unspecified) | -3 | 5
CN(CC#N)C(=O)Cn1cc2c(n1)CCCCCC2 | -5 | -7
CCN1C=C(Cc2ccccc2C)C2=C(C1)C(c1ccccc1C)C(C#N)=C(N)O2 (stereo unspecified) | -5 | 64*
N#Cc1c(C(F)(F)F)cc(-c2cccs2)nc1SCC(=O)Nc1ccccc1 | 12 | -13
Cc1sc2ccn(C)c(=O)c2c1C(=O)N1CCN(c2ccc(Cl)cc2)CC1 | -6 | 70*
Cc1cc(NC(=O)c2ccc(F)cc2)ccc1NC(=O)c1ccccc1 | -4 | -5
O=C(Nc1cc(Cl)ccc1O)c1cccc(S(=O)(=O)N2CCCC2)c1 | -5 | 51*
COc1cc(C2Oc3c(OC)cccc3C3CC(c4ccco4)=NN32)cc(OC)c1OC (stereo unspecified) | -14 | 38
CC(=O)N(C)C1=C(N2CCCC2)C(=O)c2ccccc2C1=O | -3 | 15
Oc1oc(-c2ccccc2Br)nc1C=Nc1cccc(Cl)c1 | -5 | 4
C=CCSc1nnc2c(n1)OC(c1ccc(OCC)cc1)N(C(C)=O)c1ccccc1-2 (stereo unspecified) | -9 | 55*
Cc1cc2c(cc1C)NC(CC(=O)Nc1ccccc1C)C(=O)N2 (stereo unspecified) | -2 | 5
C(=Cc1nnnn1-c1ccccc1)Nc1ccccc1 | -10 | ·
O=C(Nc1nnc(-c2cc(Cl)sc2Cl)o1)c1ccc([N+](=O)[O-])o1 | 13 | -12
NC(=O)c1cccc2c1NC(C(=O)O)C1CC=CC21 (stereo unspecified) | 1 | 71*
